Screens: PubChem, several laboratories
Shown are actives, neighbours in structure and some others; about 1.3% of the full set was active somewhere.
OPRM1-OPRD1 ag: agonists of human mu-delta opioid receptor heterodimerization; P35372+P41143; cells, OPRM1-OPRD1 heterodimerization, luminescence; activation, % at 9.3 µM; 0.3% of 340,000 active; AID 504326; in the data active = activation above about 18%
Target sequence (P35372 whole entry, looked up): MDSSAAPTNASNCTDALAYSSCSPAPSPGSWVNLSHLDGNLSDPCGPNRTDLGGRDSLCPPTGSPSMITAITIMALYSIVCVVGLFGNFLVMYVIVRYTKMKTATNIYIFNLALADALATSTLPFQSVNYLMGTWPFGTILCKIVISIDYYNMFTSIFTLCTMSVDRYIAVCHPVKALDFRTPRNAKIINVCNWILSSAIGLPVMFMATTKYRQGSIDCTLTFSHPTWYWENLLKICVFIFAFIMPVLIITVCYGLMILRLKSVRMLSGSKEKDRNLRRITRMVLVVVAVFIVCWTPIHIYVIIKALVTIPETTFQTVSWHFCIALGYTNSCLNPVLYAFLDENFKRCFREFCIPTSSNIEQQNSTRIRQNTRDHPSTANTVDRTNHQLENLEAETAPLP
Target sequence (P41143 whole entry, looked up): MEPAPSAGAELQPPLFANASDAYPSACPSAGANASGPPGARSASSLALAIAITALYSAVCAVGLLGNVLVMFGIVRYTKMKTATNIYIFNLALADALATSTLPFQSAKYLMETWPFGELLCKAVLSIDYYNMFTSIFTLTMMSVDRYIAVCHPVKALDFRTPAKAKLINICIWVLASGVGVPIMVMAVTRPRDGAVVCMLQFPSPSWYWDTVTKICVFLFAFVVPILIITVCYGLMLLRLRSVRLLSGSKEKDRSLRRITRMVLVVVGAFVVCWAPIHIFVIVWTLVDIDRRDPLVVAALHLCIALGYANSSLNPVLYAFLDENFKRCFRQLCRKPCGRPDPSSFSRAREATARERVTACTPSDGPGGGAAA
HTR5A inv ctr: HTR5A inverse agonism, opioid heterodimer counter-screen. HTR5A cell line, luminescence. inhibition, % at 9.3 µM. 0.083% of 340,000 active. AID 504634; in the data active = inhibition mostly above about 23%, no sharp cut-off; inactive = mostly below about 18%
OPRM1-OPRD1 inv: inverse agonist of human OPRM1-OPRD1 heterodimerization. cell-based MOR-DOR heterodimer luminescence, inverse agonism. 0.21% of 340,000 active. P35372+P41143. AID 504357. inhibition, % at 9.3 µM; in the data active = inhibition above about 22%, passing the limit was not always enough
HTR5A ag: activates human HTR5A in OPRM1-OPRD1 agonist counter-screen | P47898 | HTR5A agonist assay, luminescence, cell-based | activation, % at 9.3 µM | 0.61% of 340,000 active; in the data active = activation mostly above about 9.5%, no sharp cut-off; inactive = mostly below about 7.6%
PvdQ acylase: blocks Pseudomonas aeruginosa PvdQ acylase activity. purified PvdQ acylase, fluorescence plate reader. inhibition, % at 10 µM. 0.063% of 340,000 active. AID 488965; in the data active = inhibition above about 30%, passing the limit was not always enough
Yeast superoxide: caloric restriction mimetics inhibiting age-related superoxide in yeast | 0.18% of 330,000 active | superoxide response (% of plate mean), % at 10 µM | S. cerevisiae aged cells, superoxide DHE fluorescence; stronger effect = lower value;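 active = superoxide response under a set limit, about three screen SD below normal, cut at about 65% in these data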;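 note: yeast aged for seven days with compound at 30 °C before DHE staining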
Numbers stand for hits; - = inactive; . = not tested or not shown; + = active, no number.

SMILES	OPRM1-OPRD1 ag	HTR5A inv ctr	OPRM1-OPRD1 inv	HTR5A ag	PvdQ acylase	Yeast superoxide
CCN1/C(=C/c2ccc3ccccc3[n+]2CC)C=Cc2ccccc21	-	43.4	-	-	-	-
COc1cccc(/C=C(/C(=O)OCC(=O)NCC2CCCO2)c2ccccc2)c1 (stereo unspecified)	-	-	-	11	-	-
O=C(NCC(c1ccc(F)cc1)N1CCOCC1)c1ccccc1F (stereo unspecified)	-	-	-	12	-	-
O=C1c2ccccc2C(=O)N1CC1c2ccccc2CCN1C(=O)CN1CCOCC1 (stereo unspecified)	-	-	-	11	-	-
Cc1cccc(NC(=O)C(=O)NCCc2c[nH]c3ccccc23)c1C	-	-	-	14	-	-
COc1ccc(C(=O)NC(=S)NNC(=O)c2ccc3ccccc3n2)cc1	-	-	-	-	-	63
O=C1c2c(Cl)c(Cl)c(Cl)c(Cl)c2C(=O)N1c1nccs1	-	-	-	-	-	.
Cc1sc2ncnc(N3CCC(C(=O)Nc4nnc(SCc5ccccc5F)s4)CC3)c2c1C	-	-	-	-	-	-
Cc1ccc(NC(=O)CCC(=O)O)cc1F	-	-	-	-	-	-
S=C(NCc1ccc2c(c1)OCO2)Nc1ccc2nsnc2c1	-	-	-	-	40.7	-
Cc1ccc(S(=O)(=O)N(C)C)cc1NC(=O)COC(=O)/C=C/c1cnc2ccccc2n1	-	-	-	14	-	-
O=C(CN1C(=O)C2C3C=CC(C4CC34)C2C1=O)Oc1ccccc1 (stereo unspecified)	-	-	-	-	34	-
C=CCN1C(=O)/C(=N/n2cnnc2)c2ccccc21	-	-	45.9	-	-	-
CC(=O)Nc1ccc2c(c1)c1ccccc1n2C(C)=O	-	-	-	-	-	-
CCOCCCNC(=O)C(NC(=O)c1ccc(NC(C)=O)cc1)c1ccc(C)cc1 (stereo unspecified)	-	-	-	-	-	-
C(=C\c1nccc2c1[nH]c1ccccc12)/c1ccccc1	-	-	-	-	-	-
COc1ccc(OC)c(CN2CCN(C(=O)c3cccc(S(=O)(=O)Nc4ccc(F)cc4)c3)CC2)c1	-	-	-	-	-	.
Cn1c(-c2ccc(-c3ccccc3)cc2)c[nH]c1=S	-	45.9	41.0	-	-	-
CC(C)CC(=NNC(=O)c1ccncc1)c1cc(Cl)ccc1O	-	-	-	-	-	.
CN(CC(=O)Nc1ccc(Cl)c(C(F)(F)F)c1)C(=O)C1CSC2(C)CCC(=O)N12 (stereo unspecified)	-	-	-	-	-	-
O=C(Nc1ncccn1)c1cc(-c2cccc(Br)c2)nc2ccccc12	-	-	-	-	-	-
Cc1ccc(NC(=O)Cn2c(O)c(N=NC(N)=O)c3ccccc32)cc1	-	-	-	-	-	-
N#Cc1ccc(Nc2nc(-c3ccc(O)cc3O)cs2)cc1C(F)(F)F	-	-	-	13	-	-
CCOC(=O)C1=C(O)/C(=C/c2ccc(-c3ccccc3C(=O)O)o2)SC1=Nc1ccc(C)cc1	-	-	-	12.7	-	.
O=C(CCCOc1ccccc1)Nc1ccc(Cl)c(S(=O)(=O)N2CCOCC2)c1	-	-	-	-	-	-
SMILES	OPRM1-OPRD1 ag	HTR5A inv ctr	OPRM1-OPRD1 inv	HTR5A ag	PvdQ acylase	Yeast superoxide
COc1cc(/C(C)=N/NC(=O)c2ccc(CSc3nncn3C)cc2)cc(OC)c1OC	-	-	-	10.4	-	-
Cc1ccc(-n2c(=O)c3ccc(C(=O)NCc4ccco4)cc3n(Cc3ccccc3C#N)c2=O)cc1	-	37.5	34.6	-	-	-
Cc1ccc(CCNC(=O)CCS(=O)(=O)c2ccc(Br)cc2)cc1	-	-	-	-	30.5	-
CCn1c(O)c(/C=N/N=C/c2ccccc2)c2ccc(C3=NNC(=O)CC3)cc21	-	-	-	13	-	-
Cc1cc(C)cc(N(C(=O)c2csnn2)C(C(=O)NC2CCCC2)c2cccnc2)c1 (stereo unspecified)	-	-	-	-	-	-
CC1CCCCN1CC(O)COc1ccc(OCC(O)CN2CCCCC2C)cc1 (stereo unspecified)	-	-	-	-	-	-
Nc1cc(C(F)(F)F)ccc1C(=O)O	-	-	-	-	-	-
CC(=O)OCCNc1cc(Sc2nc3ccccc3[nH]2)c2nonc2c1[N+](=O)[O-]	-	-	35	-	-	-
COc1ccc2sc(-c3ccc(S(C)(=O)=O)cc3)c(C#CCO)c2c1	-	-	-	-	-	-
Oc1ccc(Cl)cc1C1=NNC(c2cccs2)C1 (stereo unspecified)	-	-	-	-	34	-
CCCN1CCC(N(CCc2ccccc2)Cc2ccccc2)CC1	-	-	-	-	-	-
CCN1/C(=C/c2ccc3ccccc3[n+]2CCCS(=O)(=O)[O-])C=Cc2cc(C)ccc21	-	-	-	-	-	-
CC(O)(P(=O)(O)O)P(=O)(O)O	-	-	-	-	-	.
O=C1C=C(c2ccccc2)OC2(CCCC2)O1	-	-	-	-	-	-
N#C/C(=C\c1c(N2CCC(C(N)=O)CC2)nc2ccccn2c1=O)C(=O)NC1CCCCC1	-	-	-	-	-	-
CC1CCN(CCCNC(=O)CN2C(=O)CSc3ccc(S(=O)(=O)N4CCOCC4)cc32)CC1	-	-	-	-	-	-
CSc1nc(N)nc(SCC(=O)C23CC4CC(CC(C4)C2)C3)c1C#N	-	-	-	11.7	-	-
CC1=C(C(=O)Nc2ccccc2C(=O)N2CCC(C)CC2)SCCO1	-	-	-	-	-	-
Cc1nn(-c2ccccc2)c(N)c1N=Nc1ccc(Cl)cc1	-	-	-	10.8	-	-
O=S(=O)(c1ccc2nc(-c3ccccc3)[nH]c2c1)N1CCN(c2ccc(Cl)cc2)CC1	-	-	-	10.4	-	-
Cc1ccc2c(c1)C1CC(C)(O2)N(c2cccc(C(=O)N3CCN(c4ccccn4)CC3)c2)C(=O)N1 (stereo unspecified)	-	-	-	-	-	-
CCOC(=O)C(C)CC(C)C(=O)N1CCOCCN(C(=O)C(C)CC(C)C(=O)OCC)CCOCC1 (stereo unspecified)	-	-	-	9.2	-	-
O=C(NCC1CCCO1)C1CCN(S(=O)(=O)c2cc(Cl)ccc2Cl)CC1 (stereo unspecified)	-	-	-	-	-	-
O=C1N/C(=C/c2cccn2-c2ccc(F)cc2)C(=O)N1Cc1ccccc1F	-	-	-	11.9	-	-
O=C(Nc1cccnc1)c1cc(-c2cccc(Br)c2)nc2ccccc12	-	-	-	13.1	-	-
CCOC(=O)C1(CCCc2ccccc2)CCN(Cc2nccn2CC)CC1	-	-	-	-	-	-
CCN(c1ccccc1)S(=O)(=O)c1ccc(C(=O)NCC(c2cccs2)N(C)C)cc1 (stereo unspecified)	-	-	-	-	-	-
O=C(NC1CCCCC1)c1cc(Cl)ccc1[N+](=O)[O-]	-	-	-	-	61.6	-
